MBNL1-CUG inh = qHTS Assay for Inhibitors of MBNL1-poly(CUG) RNA binding | Muscleblind-like protein 1 (Homo sapiens), Q9NR56 | TR-FRET MBNL1-His/biotin-(CUG)12 binding, 665/545 ratio | Potency, µM (series often up to 57.5 µM), for the others: at the top dose activity change, negative = inhibition, most hits filed as inhibitors | 280,000 tested, 0.036% active | AID 2675, 2010; active means well fitted inhibition curve with a large enough effect in the signal ratio, with a control signal flat, not every such curve was filed as active; inconclusive means small, poorly fitted or top-dose-only effect, or effect the other way, or a change in a side signal; inactive means no such curve, though single readings can be large or run the other way; the % refers to the signal ratio; further: potency means the concentration at half of the fitted maximal effect; on the % scale 0 is the no-effect control and ±100 the full control effect
Target sequence (Q9NR56 whole entry, looked up): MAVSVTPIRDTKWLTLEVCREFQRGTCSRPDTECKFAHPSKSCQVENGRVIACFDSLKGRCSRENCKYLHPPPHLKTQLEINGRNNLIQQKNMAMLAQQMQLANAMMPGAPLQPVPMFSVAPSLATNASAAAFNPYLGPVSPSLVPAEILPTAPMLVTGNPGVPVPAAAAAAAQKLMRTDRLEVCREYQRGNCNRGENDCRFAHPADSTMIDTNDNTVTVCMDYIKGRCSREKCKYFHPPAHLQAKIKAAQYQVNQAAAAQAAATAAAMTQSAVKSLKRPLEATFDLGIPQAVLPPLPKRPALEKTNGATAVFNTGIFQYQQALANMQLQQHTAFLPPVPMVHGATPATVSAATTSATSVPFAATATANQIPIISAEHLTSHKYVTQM
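TR-FRET between His-tagged MBNL1 and biotin-(CUG)12 RNA, detected with Tb anti-His antibody (0.055 ng/ul) and streptavidin-XL665 (5 nM), 60 min at room temperature. Compounds titrated 92 nM to 58 uM; 665/545 nm ratio normalized to buffer and complex controls.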
Mito fusion yeast = qHTS Assay for Small Molecule Inhibitors of Mitochondrial Division or Activators of Mitochondrial Fusion | Potency, µM (titrated, usually from 46.1 µM), for inactives: top-dose growth rescue (activation), most hits filed as activators | AID 485298, 2010 | 320,000 tested, 0.23% active | S. cerevisiae fusion-defective mutant growth rescue, CellTiterGlo 48 h; active means well fitted activation curve with a large enough effect; inconclusive means small, poorly fitted or top-dose-only effect; inactive means no such curve, though single readings can be large or run the other way; further: potency means the concentration at half of the fitted maximal effect; % of control where 0% means no effect; nearly all actives have a fitted effect of over 45% in size
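Compounds are tested for their ability to restore growth of mitochondrial fusion-defective yeast strains at non-permissive 37C in YPEG medium over 48 hours. Viability is quantified by luciferase luminescence.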
CtBP-E1A inh = qHTS Assay for Inhibitors of the CtBP/E1A Interaction | AID 651724, 2012 | CtBP / adenovirus E1A interaction (AlphaScreen) | activity change, % (test concentration not listed) | AlphaScreen GST-E1A/His-CtBP binding, 1536-well; stronger effect = lower value | 340,000 tested, 0.49% active; further: on the % scale 0 is the no-effect control and ±100 the full control effect
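GST-E1A and His-tagged CtBP (125 nM each as 5X stock) were preincubated with pin-transferred compound for 2 h at 37 °C in the dark, then glutathione donor and nickel acceptor beads were added for 1 h before AlphaScreen reading.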
uPA generation = qHTS for Inhibitors of Cell Surface uPA Generation; cell surface uPA generation assay, qHTS; Potency, µM (series often up to 38.3 µM), for the others: at the top dose activity change, negative = inhibition, hits mostly inhibitors; 330,000 tested, 0.31% active; active means well fitted inhibition curve with a large enough effect; inconclusive means small, poorly fitted or top-dose-only effect; inactive means no such curve, though single readings can be large or run the other way; tested in mouse RAW 264.7 cells; further: potency means the concentration at half of the fitted maximal effect; on the % scale 0 is the no-effect control and ±100 the full control effect; nearly all actives have a fitted effect of over 55% in size
Six1-Eya2 blk = qHTS Assay for Inhibitors of the Six1/Eya2 Interaction. AlphaScreen GST-Six1/His-Eya2 binding, biochemical; stronger effect = lower value. activity change, % (no concentration beside the values). 360,000 tested, 0.56% active; further: on the % scale 0 is the no-effect control and ±100 the full control effect
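AlphaScreen luminescence read after one hour at 37 °C in darkness. Pin-transferred compounds met GST-Six1 and His-Eya2 protein (5X stock 250 nM/500 nM) plus glutathione donor and Ni-chelate acceptor beads (5X, 50 ug/mL).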
* hit, by the source's call; u = inconclusive; x = no result given; [ ] = dose if it differs, or a comment. A selection: hits, their analogues and other compounds. The true share with any hit is near 1.1%. Unless noted, no stated cut-off is given here; in the data, active means activity change below about -65%; inconclusive means mostly about -30% to -63%; inactive means weaker than that.

SMILES	MBNL1-CUG inh	Mito fusion yeast	CtBP-E1A inh	uPA generation	Six1-Eya2 blk
CCc1cc2c(=O)[nH]c(N3CCCC3)nc2s1	11%[11.5 µM]	10%	-14	-3%	7
Cc1cc(NC(=O)CSc2nnc3ccc(-c4ccccc4)nn23)no1	x	x	-2	x	-3
Cc1ccccc1NC(=O)CSc1n[nH]c(-c2ccccn2)n1	5%	-8%	-94*	-13%	-92*
Cc1cc(NC(=O)Cn2c(=O)oc3cc(S(=O)(=O)N4CCCC4)ccc32)ccc1Br	x	1%	x	x	x
CCCC12CN3CC(CCC)(CN(C1)C3c1ccccc1)C2=O (stereo not given)	x	3%	x	x	x
NC(=O)N=Nc1c2[nH]c3ccccc3nc-2c2ccccc12	u	1%	-69*	-10%	u
CCN(CC)c1ccc(/C=N/N2CCN(Cc3ccccc3)CC2)c(O)c1	x	3%	u	7%	-75*
NCC1OC(O[C@H]2[C@H](O)[C@@H](OC3C(O)C(N)CC(N)C3OC3OC(CO)C(O)C(O)C3N)O[C@@H]2CO)C(N)C(O)C1O (stereo not given in full)	x	-6%	x	x	x
O=C(Nc1nc(-c2cc(Cl)sc2Cl)cs1)c1ccc(Br)s1	1%	-3%	1	2%	2
Cc1ccn2c(Nc3ccc4c(c3)OCO4)c(-c3ccccn3)nc2c1	u	5%	-81*	2%	-88*
CC1(CO)CCCC1NCCNC1CCCC1(C)CO (stereo not given)	x	x	11	x	5
O=C(Oc1c(CN2CCOCC2)cc(Cl)c2cccnc12)c1ccccc1Br	x	5%	-69*	u	-94*
CCOc1ccc(Br)cc1C1=NN(C(C)=O)C(c2ccc([N+](=O)[O-])s2)O1 (stereo not given)	u	-7%	u	6.3µM*	-10
O=C1NC[C@H](Cc2ccc(O)cc2)N(C[C@@H]2CCCN2C[C@H](Cc2ccc(O)cc2)N2C[C@H](Cc3ccccc3)N(CCc3ccccc3)C(=O)C2=O)C1=O	x	x	-1	x	-15
O=C(Nc1ccc2nc3n(c(=O)c2c1)CCCC3)c1cc([N+](=O)[O-])ccc1F	x	0%	-15	-7%	-29
O=C(Nc1ccc(F)cc1)c1nc[nH]c1C(=O)O	4%	2%	x	-7%	-77*
COc1ccccc1N1CCN(C(=O)c2ccc3c(Cl)c4c(nc3c2)CCCC4)CC1	-6%	u	15	4.5µM*	-7
Cc1noc(NS(=O)(=O)c2ccc(NC(=O)CSc3nnc4c(n3)[nH]c3ccccc34)cc2)c1C	x	-1%	-90*	2%	-88*
CC(=O)NC(c1cc(Cl)c2cccnc2c1O)C(C)C (stereo not given)	x	11%	x	3.2µM*	x
CCCCc1ccc(S(=O)(=O)NC(=O)C2(C)CCN2C(=O)CC2CC2)cc1 (stereo not given)	x	x	-24	x	12
CCOc1cccc(/C=N/NC(=O)c2cc(C3CC3)[nH]n2)c1O	18%	3%	x	u	-86*
O=C(CSc1n[nH]c(-c2ccccn2)n1)Nc1cccc(Cl)c1	2%	-10%	-97*	-15%	-93*
O=C(NCc1ccccc1)C(c1ccco1)N1CCN(c2ccccc2F)CC1 (stereo not given)	x	x	5	x	-2
CC(C)C[C@H]1CNC(=S)N1CC1CCN(CCCCc2ccccc2)CC1	x	x	-1	-21%	7
O=C(NCc1ccccc1)C1c2ccccc2OCC(=O)N1Cc1ccccc1 (stereo not given)	x	x	-1	x	-8
SMILES	MBNL1-CUG inh	Mito fusion yeast	CtBP-E1A inh	uPA generation	Six1-Eya2 blk
Cc1onc(-c2ccccc2)c1C(=O)N1CCCC(C)(C(=O)NS(=O)(=O)C2CC2)C1 (stereo not given)	x	x	-1	x	2
Clc1cccc(CSc2nc3ccncc3[nH]2)c1	-5%	2%	-1	4.5µM*	5
Cc1ccc(/C=C/S(=O)(=O)NCC(=O)OCC(=O)Nc2ccc(C(=O)N(C)C)cc2)cc1	x	3%	-91*	-9%	-9
O=C(c1ccc([N+](=O)[O-])o1)N1CCN(c2nc3c(F)cc(F)cc3s2)CC1	x	u	-2	-1%	-11
Cc1ccccc1-n1c(SCC(=O)Nc2ccccc2Cl)nc2n[nH]c(C)c2c1=N	-1%	11µM*	u	-6%	-20
CN(C)c1cc[n+](CC(=O)c2ccc(-c3ccccc3)cc2)cc1	2%	-5%	3	7.1µM*	3
O=c1cc(-c2ccc(O)c(-c3c(O)cc(O)c4c(=O)cc(-c5ccc(O)cc5)oc34)c2)oc2cc(O)cc(O)c12	-17%	-1%	-68*	7%	-21
Cc1coc2c(C)c3oc(=O)c(CCC(=O)N[C@@H](C)C(=O)N[C@@H](Cc4ccccc4)C(=O)O)c(C)c3cc12	-10%	5%	-80*	9%	-69*
CC(=O)CSc1nc2ccccc2o1	-11%	2%	9	2%	6
Cc1cc(C(=O)N/N=C/c2c(CO)cnc(C)c2O)c2ccccc2n1	u	3%	-99*	-3%	-92*
COc1cccc(/C=N/NC(=O)Cn2nc(C)c([N+](=O)[O-])c2C)c1O	-14%	-3%	-94*	-6%	-95*
CCn1c(N2CCN(C(c3ccccc3)c3ccccc3)CC2)nc2c1c(=O)[nH]c(=O)n2C	x	x	x	-5%	-2
Cn1c2cc([N+](=O)[O-])sc2c2cnn(Cc3ccccc3F)c(=O)c21	x	1%	x	x	x
C/C(=N\Nc1nc(C)cc(-c2ccccc2)n1)c1cccc(N)c1	6%	-15%	x	10µM*	8
CN1CCN(c2ccc(S(=O)(=O)N3CCOCC3)cc2NC(=O)C2CCCCC2)CC1	x	x	9	-36%	5
O=C(NNC(=O)c1ccccn1)c1ccc(OC(F)F)cc1	x	x	-78*	-11%	-84*
Cc1ccc(CNC(=O)C2CCN(c3nn4c(=O)cc(C)nc4s3)CC2)cc1	-6%	-2%	u	-1%	u
O=C(C[n+]1ccccc1)c1ccc(-c2ccccc2)cc1	5%	1%	-7	-5%	8
COc1ccc(CNc2ncnc3c2[nH]c2cc(OC)c(OC)cc23)cc1	-3%	-4%	u	7%	u
COc1ccc(-c2ccnc(-c3ccc(O)cc3)n2)cc1	-7%	5%	-16	-6%	-12
Cc1ccc(CNC(=O)C(Cc2ccccc2)NS(=O)(=O)c2ccc(Br)s2)cc1 (stereo not given)	40%	18µM*	5	-6%	-8
CCCCNC(=S)Nc1ccc2[nH]c(=O)[nH]c2c1	-5%	3%	-67*	3%	6

Bioassay records as filed in PubChem.
